D1 antagonist: Antagonist of Human D 1 Dopamine Receptor: qHTS; activity change, negative = inhibition, % at 10 µM; HEK293 TREx D1 cells, calcium flux, dopamine EC80; hits give low values; 3.2% of 360,000 active; in the data active = activity change below about -30%
Target sequence (P21728 whole entry, looked up): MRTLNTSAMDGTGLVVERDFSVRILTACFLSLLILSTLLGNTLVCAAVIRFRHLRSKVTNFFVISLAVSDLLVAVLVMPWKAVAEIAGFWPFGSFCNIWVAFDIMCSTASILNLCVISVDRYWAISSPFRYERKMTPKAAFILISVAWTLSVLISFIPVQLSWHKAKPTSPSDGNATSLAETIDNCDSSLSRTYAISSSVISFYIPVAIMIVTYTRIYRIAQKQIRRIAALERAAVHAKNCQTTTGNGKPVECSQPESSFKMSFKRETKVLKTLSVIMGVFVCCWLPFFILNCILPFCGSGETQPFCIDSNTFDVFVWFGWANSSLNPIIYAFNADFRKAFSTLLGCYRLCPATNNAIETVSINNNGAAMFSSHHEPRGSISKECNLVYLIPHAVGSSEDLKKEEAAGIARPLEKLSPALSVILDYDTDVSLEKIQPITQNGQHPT
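Using tetracycline-induced force-coupled D1 Hek293 cells and a calcium dye, signals were followed for 180 s after compound, then for 180 s after EC80 dopamine, to detect inhibitors.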
TRHR enhancer: qHTS for Small Molecule Agonists and Allosteric Enhancers of Human TRH Receptor: Primary Screen for Enhancers | Thyrotropin-releasing hormone receptor (Homo sapiens), P34981 | TRHR cells, fluo-8 calcium fluorescence, EC20 TRH enhancement | enhancement, % at 2 µM | 0.66% of 360,000 active; in the data active = enhancement above about 30%
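TRHR-expressing cells loaded with fluo-8 calcium dye were read kinetically (ex 480/em 530) during compound addition, then stimulated with an EC20 of TRH (10 nM final). Enhancement of the Gq-mediated intracellular calcium response was scored.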
D1 potentiator: Potentiators of Human D1 Dopamine Receptor: qHTS; HEK293 TREx D1 cells, calcium flux, dopamine EC20 potentiation; potentiation, % at 10 µM; 0.036% of 360,000 active; AID 504651, 2011; in the data active = potentiation above about 30%
D1 agonist: Allosteric Agonists of the Human D1 Dopamine Receptor: qHTS. 1% of 360,000 active. activation, % at 2 µM. HEK293 T-REx D1 cells, calcium flux, agonist mode. AID 504660, 2011
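Agonism was scored from calcium flux recorded over 180 s (1 read/s) after pintool compound addition, following a 10-cycle baseline. Cells were inducible force-coupled HEK293 TREx D1, plated overnight at 30 C and loaded with no-wash calcium dye.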
Epigenetic reg: Quantitative High-Throughput Screen for Regulators of Epigenetic Control | murine LDR cells, GFP reporter derepression, 30 h | Potency, µM (highest dose often 53.9 µM), usual class: activators | 0.2% of 280,000 active; active = well fitted activation curve with a large enough effect; inconclusive = small, poorly fitted or top-dose-only effect; also: nearly all actives have a fitted effect of over 60% in size
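Derepression of a silenced CMV-GFP reporter in murine LDR cells is scored by enumerating GFP-positive cells with a laser-scanning microplate cytometer after 30 hours of treatment at 37 C.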
TRHR agonist: qHTS for Small Molecule Agonists and Allosteric Enhancers of Human TRH Receptor: Primary Screen for Agonists; Thyrotropin-releasing hormone receptor (Homo sapiens), P34981; 0.18% of 360,000 active; activation, % at 2 µM; TRHR cells, calcium flux fluo-8, FDSS agonist mode
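TRHR-expressing cells loaded with fluo-8 calcium dye; 23 nL library compound pin-transferred, kinetic FDSS fluorescence (Ex 480/Em 530) recorded about 180 s for agonist-induced calcium release, before a 10 nM TRH EC20 addition for potentiator mode.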
Each line names hits and unclear results; the compound was inactive in the other large screens; ! = not active in a repeat. Sampled rows, rich in hits. Any-hit rate of the full collection: about 4.6%. Rule as the data show it, unless noted: active = activation above about 30%; inactive = the rest.

COc1ccc2cc(CNc3ccc(C)cc3)c(=O)n(CC(=O)Nc3ccc(OC)c(Cl)c3)c2c1	none
COc1ccc(C(=O)CCC(=O)Nc2cc(C)ccc2C)cc1	none
CCOc1ccc2nc(SCC(=O)Nc3nonc3C)[nH]c2c1	D1 antagonist -35
CN1CCN(S(=O)(=O)c2ccc(N(C)Cc3ccc(C(F)(F)F)cc3)c([N+](=O)[O-])c2)CC1	none (no result: Epigenetic reg)
CCC(=O)N1CCc2cc(Br)cc(S(=O)(=O)N(CC)Cc3ccccc3)c21	none
COc1cc(CNCCCN2CCOCC2)ccc1OCC(=O)NC(C)(C)C	none
COc1ccc(C(CC(=O)Nc2cccc(C)c2C)N2Cc3ccccc3C2=O)cc1 (centres undefined)	none
COc1ccc(N=Cc2oc3ccc4ccccc4c3c2O)cc1	D1 agonist 78.5, Epigenetic reg inconclusive
CCCN1C2CCCC1CC(NC(=O)c1ccccc1OCC)C2 (centres undefined)	D1 antagonist -81
CCc1ccc(/C=C2\CN(CC)Cc3c2nc2ccccc2c3C(=O)O)cc1	Epigenetic reg 16µM
COC(=O)c1nc(Cl)c(Cl)c(N)c1Cl	D1 antagonist -31
CNC1C(OC2C(O[C@@H]3C(O)C(O)[C@@H](N=C(N)N)C(O)C3N=C(N)N)OC(C)[C@@]2(O)CO)OC(CO)C(O)C1O (some centres undefined)	none (no result: D1 antagonist, TRHR enhancer, D1 potentiator, D1 agonist, TRHR agonist)
CCCCCCn1c(/C=C/c2ccccc2)nc2ccccc21	D1 antagonist -31
O=C(CCNS(=O)(=O)c1cccs1)NCc1ccccc1	none
CCCCNC(=S)NC(=O)c1ccc([N+](=O)[O-])cc1	D1 antagonist -46
O=C(NNC(=O)C1CCCCC1)c1ccncc1	none (no result: D1 potentiator, Epigenetic reg)
COC(=O)c1c(C)[nH]c(C(=O)C(C)OC(=O)C2CC(=O)N(CCc3ccccc3)C2)c1C (centres undefined)	D1 antagonist -33 (no result: Epigenetic reg)
O=C(O)Cc1sc(Nc2ccc(Cl)cc2)nc1-c1cccs1	none
C=CCN1C(=O)/C(=C2/Sc3ccc(OC)cc3N2C)SC1=Nc1cccc(O)c1	Epigenetic reg 10µM
O=C1CC(c2ccc(S(=O)(=O)NCc3ccncc3)cc2)CN1 (centres undefined)	D1 antagonist -34.4
COc1ccc(NC(=O)C2=CC(c3ccc(C)cc3)=NS(=O)(=O)N2C)cc1OC	none (no result: Epigenetic reg)
CN(/N=C/c1ccc(-c2ccc([N+](=O)[O-])cc2)o1)c1ccccc1	D1 antagonist -67, D1 agonist 234, TRHR agonist 37 (no result: Epigenetic reg)
CNc1nc(-c2ccc(S(=O)(=O)N3CCCCC3)cc2)cs1	D1 antagonist -33.3 (no result: Epigenetic reg)
CCOC(=O)Cc1ccc(NC(=O)NCc2ccc3c(c2)CCN3C(=O)CC)cc1	none
Cc1ccc(-n2c(=O)c3c4c(sc3n(CC(=O)c3ccc(Cl)cc3)c2=O)CCC4)cc1C	none
CCNC(=O)CC1C(=O)N(c2cccc(OC)c2)C(=O)N1Cc1ccc(OC)c(OC)c1 (centres undefined)	none
CCCC(C(=O)Nc1ccc(S(=O)(=O)N2CCOCC2)cc1)c1ccccc1 (centres undefined)	D1 agonist 37 (no result: Epigenetic reg)
Cc1nc2ccc(-c3ccccc3)cc2o1	D1 antagonist -46
CCOc1ccc(OCC)c(Nc2cc(C)nc3nc(-c4ccco4)nn23)c1	none
CNc1ncc(Cc2ccccc2)s1	D1 antagonist -53
O=C(Cn1nc(N2CCN(c3ccccc3)CC2)ccc1=O)NCc1ccccc1F	D1 antagonist -37
CC(C)CCN1C(=O)c2ccccc2CC1(C)C(=O)NC1CCC(C)CC1 (centres undefined)	none
O=C(Oc1ccc(Cl)cc1)c1ccc(COC(=O)c2cnccn2)cc1	D1 antagonist -30.7
CCc1ccc(/C=N/NC(=S)NCCc2ccccc2)cc1	none
COc1cc(-c2noc(-c3ccc(NCC4CCCO4)c([N+](=O)[O-])c3)n2)cc(OC)c1OC (centres undefined)	none

Screening data from PubChem BioAssay.
